Among the test systems are SR leukemia; RPMI-8226 leukemia; OVCAR-8 ovarian; OVCAR-5 ovarian; OVCAR-4 ovarian; IGROV1 ovarian; OVCAR-3 ovarian; HS 578T breast; NCI/ADR-RES ovarian; T-47D breast; BT-549 breast; MDA-MB-435 melanoma; MCF7 breast; HCT-116 colon; HCC-2998 colon; SK-OV-3 ovarian; SW-620 colon; KM12 colon.
What all share (assay): NCI-60 one-dose screen, 48 h (100 = growth as untreated, 0 = no growth, -100 = all killed)
What all share (conditions): 10 µM unless noted

The source of these data is PubChem BioAssay (NCI).

About 83,000 compounds went through this panel and 20% of them were active in at least one assay; those are over-represented in the sample as a whole.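 Testing used 96-well plates and a 48-hour single-concentration exposure. Example: -40 means 40% of the starting cells died.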 Values without a mark were called inactive. The source made the active and inactive calls. Rule for the calls: active = growth percent below 10; inactive = the rest.

Regarding `C=CCOc1cccc(/C=C2\SC(=Nc3ccc(O)cc3)NC2=O)c1`, the growth was 17.1% with SR leukemia; -14.4% (active) in the test with RPMI-8226 leukemia; 27.4% in the test on OVCAR-8 ovarian; 27.9% in the test on OVCAR-5 ovarian; 32% with OVCAR-4 ovarian; 20.3% with IGROV1 ovarian. The growth is 6.17% (active) in the test with OVCAR-3 ovarian; 18% in the test with HS 578T breast; 7.2% (active) in the test with NCI/ADR-RES ovarian; 60.9% in the test on T-47D breast; -16.3% (active) with BT-549 breast; -45.2% (active) with MDA-MB-435 melanoma. The growth in the test on MCF7 breast is 7.91% (active); in the test with HCT-116 colon, 5.94% (active); with HCC-2998 colon it was 10.6%.

On to `COc1ccc(-c2nc3ccccn3c2/C=C/C(=O)c2cc(OC)c(OC)c(OC)c2)cc1`, for which the growth was 18.8% in the test with SR leukemia; 29.8% with RPMI-8226 leukemia; 30.6% with OVCAR-8 ovarian; 56.5% in the test with OVCAR-4 ovarian; 62.8% with SK-OV-3 ovarian; 61.6% in the test with IGROV1 ovarian. For the same molecule, the growth in the test on OVCAR-3 ovarian was 51.2%; in the test with T-47D breast it was 26.6%; with BT-549 breast, 61.7%; in the test on MDA-MB-435 melanoma, 38.6%; in the test with SW-620 colon, 49.7%; with MCF7 breast, 18.8%. Moreover, the growth in the test on HCT-116 colon is 11.6%; in the test with HCC-2998 colon, 61.1%; with KM12 colon it was 46.3%.

On to `Cc1c2c(cn1Cc1ccccc1)CCc1cn(C)nc1-2`, for which the growth is 53.2% in the test on SR leukemia; 40.9% with RPMI-8226 leukemia; 86.5% in the test on OVCAR-8 ovarian; 55.4% with OVCAR-4 ovarian; 108% in the test with SK-OV-3 ovarian; 102% in the test with IGROV1 ovarian. Moreover, the growth in the test with OVCAR-3 ovarian was 107%; in the test on T-47D breast, 87.9%; with BT-549 breast, 74.4%; in the test with MDA-MB-435 melanoma, 104%; with SW-620 colon it was 109%; with MCF7 breast, 85.2%. Moreover, the growth in the test with HCT-116 colon is 74.3%; with HCC-2998 colon it was 97.6%; in the test with KM12 colon, 99.9%.

For `OC(c1cccc(OCc2ccccc2)c1)c1nnc(-c2ccccc2)o1` (stereo unspecified), the growth in the test with SR leukemia was 92.8%; in the test with RPMI-8226 leukemia, 57.8%; in the test on OVCAR-8 ovarian it was 95.9%; in the test with OVCAR-5 ovarian, 102%; with SK-OV-3 ovarian it was 106%; in the test on IGROV1 ovarian, 91.7%. For the same molecule, the growth with OVCAR-3 ovarian was 104%; with HS 578T breast, 96.9%; in the test on NCI/ADR-RES ovarian, 89.7%; in the test with T-47D breast, 72.9%; in the test with MDA-MB-435 melanoma it was 101%; with SW-620 colon, 104%. For the same molecule, the growth was 95.1% with MCF7 breast, 101% with HCT-116 colon, 112% in the test on HCC-2998 colon and 90.7% with KM12 colon.

For `CCCCCCCSc1ccc(C(=O)O)cc1`, the growth is 104% in the test with SR leukemia; 92.1% with RPMI-8226 leukemia; 95.7% with OVCAR-8 ovarian; 110% in the test on OVCAR-5 ovarian; 102% in the test with SK-OV-3 ovarian; 101% in the test with IGROV1 ovarian. In addition, the growth was 118% in the test with OVCAR-3 ovarian; 128% in the test on HS 578T breast; 109% in the test with NCI/ADR-RES ovarian; 107% in the test on T-47D breast; 112% in the test on BT-549 breast; 96% in the test on MDA-MB-435 melanoma. Further, the growth in the test on SW-620 colon was 105%; in the test on MCF7 breast, 84.3%; with HCT-116 colon, 99.3%; in the test with HCC-2998 colon it was 114%; in the test with KM12 colon it was 116%.

With `CC1(C)CC(=O)c2c(ccc(C(=O)C[C@H](N)CO)c2N)O1`, the growth is 16.7% with SR leukemia; 13% in the test with RPMI-8226 leukemia; 32.4% in the test with OVCAR-8 ovarian; 64.2% with OVCAR-5 ovarian; 69.8% with OVCAR-4 ovarian; 34.7% with IGROV1 ovarian. Moreover, the growth is 7.02% (active) in the test on OVCAR-3 ovarian; 82.4% with HS 578T breast; 70.5% in the test with NCI/ADR-RES ovarian; 53.8% with T-47D breast; 25% with BT-549 breast; 52.3% with MDA-MB-435 melanoma. Further, the results for the growth with MCF7 breast, in the test with HCC-2998 colon and in the test on KM12 colon were 13.3%, 9.33% (active) and 16%, respectively.

On to `COc1cc(C(=O)/C=C/c2c(C(F)(F)F)nc3ccccn23)cc(OC)c1OC`, for which the growth was -9.2% (active) with SR leukemia; -14.6% (active) in the test on RPMI-8226 leukemia; 3.68% (active) in the test on OVCAR-8 ovarian; 8.45% (active) in the test with OVCAR-4 ovarian; -1.92% (active) in the test on SK-OV-3 ovarian; 9.02% (active) with IGROV1 ovarian. Further, the growth in the test on OVCAR-3 ovarian is -57.3% (active); in the test with T-47D breast, 8.03% (active); with BT-549 breast, 10.4%; in the test with MDA-MB-435 melanoma it was -10.2% (active); with SW-620 colon, -29.6% (active); with MCF7 breast, -44.7% (active). The growth in the test with HCT-116 colon was -84.3% (active); with HCC-2998 colon it was -97.2% (active); in the test on KM12 colon it was -82.7% (active).

Regarding `CCN(CCO)CC(=O)c1cc(Cl)cc(Cl)c1Cl`, the growth with SR leukemia was 95.4%; in the test with RPMI-8226 leukemia, 97.1%; in the test on OVCAR-5 ovarian it was 109%; in the test with OVCAR-4 ovarian, 115%; in the test on SK-OV-3 ovarian, 102%; in the test with IGROV1 ovarian, 109%. For the same molecule, the growth in the test on OVCAR-3 ovarian is 106%; with HS 578T breast, 101%; in the test on NCI/ADR-RES ovarian, 102%; with T-47D breast it was 84%; in the test on BT-549 breast, 93.7%; with MDA-MB-435 melanoma, 105%. Also, the growth in the test on SW-620 colon is 102%; in the test with MCF7 breast it was 98.9%; with HCT-116 colon, 98.9%; in the test on HCC-2998 colon it was 98.2%; with KM12 colon it was 102%.

On to `CC(=O)Nc1cccc(C2=CC(c3ccc(C)cc3)n3ncnc3N2)c1` (stereo unspecified), for which the growth is 78.8% in the test on SR leukemia; 73.8% with RPMI-8226 leukemia; 95.2% in the test on OVCAR-5 ovarian; 103% in the test with OVCAR-4 ovarian; 133% with SK-OV-3 ovarian; 114% in the test on IGROV1 ovarian. Also, the growth with OVCAR-3 ovarian was 101%; with HS 578T breast, 92.8%; in the test with NCI/ADR-RES ovarian it was 97.6%; in the test on T-47D breast, 87.5%; in the test with MDA-MB-435 melanoma, 112%; in the test with SW-620 colon, 102%. For the same molecule, the growth in the test with MCF7 breast was 96.9%; in the test with HCT-116 colon it was 103%; with HCC-2998 colon, 112%; with KM12 colon, 97.2%.

As for `COc1ccc(-c2nc3ncccn3c2/C=C/C(=O)c2cc(OC)c(OC)c(OC)c2)cc1`, the growth in the test with SR leukemia is -2.39% (active); in the test on RPMI-8226 leukemia, -32.2% (active); in the test on OVCAR-8 ovarian it was 9.62% (active); in the test with OVCAR-4 ovarian it was 7.94% (active); in the test with SK-OV-3 ovarian, -13.5% (active); in the test with IGROV1 ovarian, 17.2%. For the same molecule, the growth with OVCAR-3 ovarian is -24.4% (active); in the test with T-47D breast, 17.8%; in the test with BT-549 breast, 15.6%; in the test on MDA-MB-435 melanoma, 15.2%; in the test on SW-620 colon, -1.58% (active); in the test on MCF7 breast, 3.17% (active). Moreover, the growth with HCT-116 colon is -84.8% (active); in the test with HCC-2998 colon, -58.4% (active); with KM12 colon it was -56.9% (active).
